Results from the supplement of paper PMC6555819.

Legend:
Assay in all cases: PBM binding z-score (relative to random genomic background probes); higher = stronger binding; sequences stand for … in GC…GCGATTGACAGCGTAGAATGAAGG
[1] = test system: FXR:RXRa (NR concentration 270 nM, RXRa partner concentration 90 nM)
Outline: (§1)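 Binding buffer was PBS pH 7.4 with 2% milk, 0.02% Triton X-100, 1 mM DTT, 0.2 mg/mL BSA and 0.4 mg/ml salmon testes DNA. In it, ligand-free nuclear receptor dimers were incubated 1 h on custom Agilent 4×180K protein-binding microarrays carrying double-stranded probes. Antibodies against each partner (one per run) detected binding, and z-scores were calculated against random background probes after regression normalization of scanned fluorescence.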

[2] = test system: LXRa:RXRa (NR concentration 270 nM, RXRa partner concentration 90 nM)
Outline: as §1

[3] = test system: LXRa homodimer (NR concentration 270 nM)
Outline: as §1

[4] = test system: LXRb:RXRa (NR concentration 270 nM, RXRa partner concentration 90 nM)
Outline: as §1

[5] = test system: LXRb homodimer (NR concentration 270 nM)
Outline: as §1

[6] = test system: PPARa:RXRa (NR concentration 270 nM, RXRa partner concentration 90 nM)
Outline: as §1

[7] = test system: PPARg:RXRa (NR concentration 180 nM, RXRa partner concentration 90 nM)
Outline: as §1

[8] = test system: PPARg:RXRa 270nM:90nM, anti-RXR (NR concentration 270 nM, RXRa partner concentration 90 nM)
Outline: as §1

[9] = test system: PPARg:RXRa 30nM:10nM, anti-RXR (NR concentration 30 nM, RXRa partner concentration 10 nM)
Outline: as §1

[10] = test system: PPARg:RXRa 90nM:30nM, anti-RXR (NR concentration 90 nM, RXRa partner concentration 30 nM)
Outline: as §1

Row | Sequence | PBM binding z-score [1] | PBM binding z-score [2] | PBM binding z-score [3] | PBM binding z-score [4] | PBM binding z-score [5] | PBM binding z-score [6] | PBM binding z-score [7] | PBM binding z-score [8] | PBM binding z-score [9] | PBM binding z-score [10]
1 | TGGCCTAGGTCATTCAGGGGCCAGTATAGAAAGC | 4.69 | 3.39 | 0.183 | 2.3 | 0.0581 | 3.59 | 2.15 | 2.33 | 0.133 | 1.5
2 | CCTGCTAGGTCAATGGTTAGCTAAAGCAGCTCGC | 2.78 | 1.76 | -0.418 | 1.44 | -0.3 | 2.63 | 3.33 | 3.77 | 1.16 | 3.2
3 | GCGTCTGGGGCAAAGCAGGTTACCATAAGGTTGG | 0.56 | 0.162 | -0.429 | 0.26 | -0.82 | 1.26 | 0.532 | 0.46 | -0.355 | 0.0417
4 | TCTATCAGTTGAAGGGCAACCGACGAGTCCGTTT | 0.369 | 0.777 | -0.273 | 0.501 | -0.0897 | 0.935 | 0.152 | 2 | 3.44 | 2.89
5 | TCTATTAGTTGAAGGGCAACAGACGAGTCCGTTT | 0.85 | 0.613 | 0.367 | 0.805 | 0.326 | 0.993 | 0.441 | 2.09 | 3.73 | 2.9
6 | TCTTGTAGATCAACATGAGGTTAAGAAAGATCGA | 0.309 | 1.61 | 0.535 | 1.19 | 0.134 | 1.62 | 0.344 | 1.66 | 2.62 | 2.31
7 | GCTAGTTGGTCACTAAAAGGTCACACACCGGTCG | 3.49 | 4.28 | 4.38 | 4.27 | 0.864 | 4.44 | 2 | 3.69 | 0.993 | 2.6
8 | ATCTCCAGGTAAAAGTTCAGTGAATCCCGAGGAT | 1.06 | 1.58 | 1.65 | 1.15 | 0.946 | 3.5 | 5.76 | 6.62 | 6.15 | 7.28
9 | GATACAGGGACAGCTAGAGGCCAGAGTATGGAAA | -0.243 | -0.821 | -0.464 | -0.674 | -0.57 | -0.178 | 0.636 | -0.579 | -0.2 | -0.369
10 | CTCGAAAGGTCGGATGAGGTGAGTATACGGATAA | 2.61 | 2.09 | 0.0368 | 1.69 | -0.334 | 3.17 | 1.02 | 1.66 | 0.432 | 0.958
11 | CCTGACAGGTGAGAAGGTAACTCAGCCTCGATTA | -0.00915 | 0.102 | -0.219 | -0.0265 | -0.779 | 0.763 | 0.404 | 0.701 | -0.205 | 0.257
12 | TAGCCTAGGTGATGGGCCAGTATACCACGCGAAC | -0.85 | -0.73 | -0.59 | -0.909 | -0.955 | -0.386 | 0.501 | 0.427 | -0.547 | -0.0568
13 | ATATGTAGGTTAGGTGGGGTCATTCAGACTAGGC | 5.01 | 6.16 | 3.73 | 5.37 | 2.74 | 5.23 | 5.59 | 5.49 | 2.48 | 4.67
14 | TCTAGCAGTCCAGAGGGTCACTCAAGAGGTACGG | 0.754 | 0.962 | -0.326 | 1.19 | -1.12 | 2.06 | 0.609 | 1.52 | 2.05 | 1.63
15 | AGTCAAAGTTCACTTGGTAACGTAAGATTCAGCT | 4.85 | 5.05 | 3.34 | 3.4 | 1.63 | 3.85 | 5.08 | 5.79 | 2.52 | 4.52
16 | GCGACTGGGGCAAAGCAGGTTCCCATAAGGTTGG | -0.34 | -0.649 | -0.593 | -0.596 | -1.21 | 0.522 | 0.609 | 0.847 | -0.583 | 0.203
17 | CTCGAACGGTCGGTTGAGGTGAGTATACGGATAA | 0.102 | -0.565 | -0.727 | -0.59 | -0.761 | -0.3 | -0.199 | -0.622 | -0.623 | -0.601
18 | CCTGCTAGGTCACTGGTCAGCTAAAGCAGCTCGC | 3.06 | 2.12 | -0.0651 | 1.42 | 0.0623 | 3.29 | 3.55 | 4.04 | 1.31 | 3.18
19 | AATTCAGGGTCATCGTAGGCCAGAGTACGCACAG | 7.63 | 6.71 | 4.2 | 5.55 | 2.29 | 6.2 | 7.36 | 7.02 | 3.49 | 5.72
20 | GCGACTGTGGCAAAGCAGGTTACCATAAGGTTGG | -0.28 | -0.311 | -0.53 | -0.511 | -1.38 | 0.3 | 0.331 | -0.377 | -0.529 | -0.508
21 | CCGACTGGGGCAGAAAGGTTACGATACCATCCGG | 0.702 | 0.832 | -0.247 | 1.01 | -0.887 | 2.34 | 2.25 | 3.05 | 0.964 | 2.25
22 | CAAACTAGGTCGCAGAGGTCAAAGTCCGTGCGTA | 5.75 | 6.03 | 5.84 | 5.36 | 1.26 | 5.7 | 7.46 | 6.53 | 4.01 | 6.06
23 | CCGACTGGGGCAGAAAGGGTACCATACCATCCGG | -0.642 | -0.505 | -0.574 | -0.581 | -1.48 | 0.209 | 0.831 | 0.193 | -0.692 | 0.0495
24 | AGTCAACGTTCACTAGGTAACGTAAGATTCAGCT | -0.243 | -0.0638 | -0.401 | -0.00739 | 0.00206 | 0.525 | 0.874 | 0.511 | 0.121 | 0.475
